BCLXL inh: inhibitors of human Bcl-xL, primary screen, biochemical, fluorescence polarization, HTS; Bcl-2-like protein 1 (Homo sapiens), Q07817; inhibition, % at 10.9 µM; actives 0.7% (n = 320,000); GST-Bcl-xL / FITC-Bim BH3 peptide fluorescence polarization;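 active = inhibition above the mean of all tested compounds plus 3 SD, cutoff set per campaign, cut at about 30% in these data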;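 also: 0% = DMSO wells and 100% = unlabeled Bim-BH3 peptide competitor; inhibitors lower millipolarization by displacing the labeled peptide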
Target sequence (Q07817 whole entry, looked up): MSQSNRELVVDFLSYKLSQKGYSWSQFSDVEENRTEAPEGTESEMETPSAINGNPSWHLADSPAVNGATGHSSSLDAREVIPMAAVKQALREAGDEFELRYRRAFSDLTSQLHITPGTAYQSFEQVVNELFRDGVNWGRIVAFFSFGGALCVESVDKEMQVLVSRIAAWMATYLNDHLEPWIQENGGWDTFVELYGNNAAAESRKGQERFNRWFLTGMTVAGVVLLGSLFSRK
MEX-5 binding: MEX-5 zinc finger RNA-binding disruptors – biochemical, C. elegans, fluorescence polarization, MLPCN library, primary screen; Zinc finger protein mex-5 (Caenorhabditis elegans), Q9XUB2; MEX-5/FITC-TCR2 RNA binding; stronger effect = lower value; activity score (negative = inhibition of binding), % at 10 µM; actives 0.38% (n = 300,000); AID 1832, 2009;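 active = inhibition past about -25% in most replicates, and total fluorescence under double the plate's negative control median, limit read from the data; inconclusive = replicates evenly split on the limit, or fluorescence at least double controls; inactive = too little inhibition in most replicates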;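 also: 0% = DMSO and -100% = 5 µM competing unlabeled TCR2 RNA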
EBV gp42 block: Epstein-Barr virus gp42 inhibitors, primary screen, biochemical, uHTS, fluorescence polarization | inhibition, % (tested at 21.74 µM) | AID 1085, 2008 | actives 0.42% (n = 220,000) | Fluorescence polarization binding assay, mP read-out; in the data active = inhibition above about 50%
GLD-1 RNA inh: GLD-1/TGE RNA complex disruptors, primary screen, biochemical, fluorescence polarization; purified GLD-1 + fluorescein TGE RNA; inhibition, % at 5.96 µM; actives 0.44% (n = 320,000); AID 2280, 2010;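 active = percent inhibition above a per-plate cutoff, the plate mean of test compounds plus 3 SD, cut at about 30% in these data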;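 also: 0% = DMSO wells with GLD-1 and probe and 100% = wells lacking GLD-1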
MCL1-BIM inh: inhibitors of MCL1 binding to BIM-BH3, primary screen, biochemical, fluorescence polarization; Induced myeloid leukemia cell differentiation protein Mcl-1 (Homo sapiens), Q07820; GST-MCL1 / FITC-Bim-BH3 fluorescence polarization; inhibition, % at 10.9 µM; actives 0.68% (n = 320,000);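 active = inhibition above the mean inhibition of all tested compounds plus 3 SD, set per campaign, cut at about 40% in these data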;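 also: 0% = DMSO wells and 100% = unlabeled Bim-BH3 peptide control; higher means more loss of mP so more displacement of Bim peptide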
Target sequence (Q07820 whole entry, looked up): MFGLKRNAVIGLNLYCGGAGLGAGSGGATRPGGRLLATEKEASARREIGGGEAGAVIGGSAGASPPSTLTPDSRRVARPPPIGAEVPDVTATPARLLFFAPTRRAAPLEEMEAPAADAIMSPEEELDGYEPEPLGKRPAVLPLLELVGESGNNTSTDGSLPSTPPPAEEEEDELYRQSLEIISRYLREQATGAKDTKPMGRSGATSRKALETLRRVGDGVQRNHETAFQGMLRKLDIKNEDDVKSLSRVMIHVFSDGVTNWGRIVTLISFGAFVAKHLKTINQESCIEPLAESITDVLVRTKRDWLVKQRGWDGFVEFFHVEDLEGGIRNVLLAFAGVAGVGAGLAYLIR
Bcl-xL conf: Bcl-xL inhibitors blocking Bim BH3 binding, confirmation, counter-screen for MCL1 inhibitor project, biochemical, fluorescence polarization; GST-Bcl-xL / FITC-Bim BH3 peptide FP binding; AID 2166, 2009; inhibition, % at 10.9 µM; shares compounds with MCL1-BIM inh; actives 54% (n = 1,700);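 active = inhibition above a cutoff equal to the mean inhibition of all tested compounds plus 3 SD, cut at about 30% in these data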;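 also: 0% = DMSO wells and 100% = unlabeled Bim BH3 control peptide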
MCL1 BIM confirm: inhibitors of MCL1 binding to BIM-BH3, confirmation, biochemical, fluorescence polarization, triplicate | inhibition, % at 10.9 µM | actives 61% (n = 1,700) | shares compounds with MCL1-BIM inh | GST-MCL1 / FITC-Bim-BH3 fluorescence polarization;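 active = inhibition above the average of all tested compounds plus 3 SD, cut at about 40% in these data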;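 also: 0% = DMSO wells and 100% = unlabeled Bim-BH3 control peptide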
* hit, by the source's call; ? = inconclusive; . = no result given. Rows were chosen to be rich in hits. Some 1.3% of all compounds tested hit in one or more screens of this group.

SMILES	BCLXL inh	MEX-5 binding	EBV gp42 block	GLD-1 RNA inh	MCL1-BIM inh	Bcl-xL conf	MCL1 BIM confirm
Cc1c(Cl)cccc1NS(=O)(=O)c1ccc2c(c1)C1C=CCC1C(c1ccc(C(=O)O)cc1)N2 (stereo unspecified)	38.8*	.	79.1*	13.3	61.1*	28.6	73.9*
O=C(CN1CCN(S(=O)(=O)c2ccc(F)cc2)CC1)Nc1ccc(F)cc1F	4.3	1.1	.	2.0	174.4*	2.7	0.6
CCC(C)(C)n1nnnc1C(c1ccccc1F)N1CCN(C(=O)c2ccco2)CC1 (stereo unspecified)	3.1	-0.2	.	-1.7	-0.2	.	.
Cc1oc2c(cc(NS(=O)(=O)c3ccc(C(C)C)cc3)c3ccccc32)c1C(=O)O	69.4*	-21.7	.	32.3*	75.0*	109.5*	137.5*
CCCN=C1N/C(=C\c2ccco2)C(=O)N1c1ccccc1	8.9	-1.5	-4.4	19.8	10.8	.	.
O=C(OCC(=O)N1CCCC1)c1cc(Cl)ccc1Cl	-1.0	0.3	.	-3.0	0.0	.	.
COc1cc(C2C3=C(CC(C)(C)CC3=O)N(C)C3=C2C(=O)CC(C)(C)C3)cc(Br)c1O	18.8	2.2	.	5.6	25.8	.	.
COc1cccc(NC(=S)NC(=O)/C=C/c2ccco2)c1	18.7	-11.2	.	17.6	35.5	.	.
O=Cc1cccc(OC(=O)/C=C/c2ccco2)c1	13.5	-0.4	.	-10.0	49.8*	9.9	52.2*
CN(C)c1ccc(C(=S)N2CCCC2)cc1Br	-4.0	-1.9	.	-4.0	-12.2	.	.
CCCCOC(=O)CSc1nc(N)c(C#N)c(-c2ccc(OCC)cc2)c1C#N	0.4	-2.8	-3.0	1.2	2.2	.	.
COc1ccc2c(c1)c(=O)c(C(=O)c1ccc(C)cc1)cn2CC(=O)Nc1ccc(F)cc1	6.3	0.7	-8.1	9.6	9.6	.	.
CCOC(=O)C1CCN(C(=O)c2cc3c(=O)n4ccccc4nc3n2C)CC1	67.3*	-4.4	-8.4	21.4	85.3*	-27.1	-31.3
Cc1c2ccccc2cc[n+]1CCCS(=O)(=O)[O-]	7.9	-0.2	-2.9	-1.0	5.4	.	.
Cc1ccc(C(=O)OCC(=O)N2C(C)CCCC2C)cc1S(=O)(=O)N1CCOCC1 (stereo unspecified)	-5.3	-1.4	.	-3.4	-8.6	.	.
COC(=O)c1cc(O)cc(OC)c1Oc1cc(C)cc(O)c1C(=O)O	21.4	.	-5.6	5.8	73.5*	19.7	75.5*
COc1ccc(NC2=Nc3ccccc3N3C2=Nc2c(c(C)nn2-c2ccc(C)cc2)C3c2cccnc2)cc1 (stereo unspecified)	0.3	.	35.4	0.1	1.7	.	.
O=C(O)c1ccccc1-c1ccc(/C=c2\sc3nc4cc(Br)cnc4n3c2=O)o1	38.2*	4.6	-121.1	11.2	59.5*	-30.2	-62.1
O=C(CCc1ccccc1)Oc1ccccc1[N+](=O)[O-]	6.6	-0.1	.	2.8	73.2*	2.8	-0.9
CCC(=O)Nc1ccccc1C(=O)C(=O)Nc1ccccc1	4.5	1.0	9.8	2.8	2.9	.	.
CCc1ccccc1NC(=O)CNC(=O)c1cccc(S(=O)(=O)N2CCN(Cc3ccccc3)CC2)c1	6.1	-1.3	.	10.0	5.6	.	.
Cc1ccc(Cl)cc1NC(=O)c1ccccc1OCC(=O)N1CCOCC1	-4.1	-0.2	.	6.5	62.9*	7.5	12.6
C=CCc1cccc(/C=N/c2ncn[nH]2)c1O	3.7	1.6	-14.3	-2.1	14.2	.	.
COc1ccc(NS(=O)(=O)c2ccc3c(c2)[C@H]2C=CC[C@H]2[C@@H](c2ccc(C(=O)O)cc2)N3)cc1	27.5	-61.2*	.	8.7	54.3*	10.9	26.5
CCn1c(CC(=O)Nc2ccc(F)cc2)nnc1SCC(=O)Nc1nnc(C)s1	-1.8	-1.7	.	6.8	-0.7	.	.
SMILES	BCLXL inh	MEX-5 binding	EBV gp42 block	GLD-1 RNA inh	MCL1-BIM inh	Bcl-xL conf	MCL1 BIM confirm
CCN(C(=O)CSc1cccc[n+]1[O-])C1CCCCC1	.	.	.	0.5	.	.	.
FC(F)(F)c1cc(C(F)(F)F)c2ccc(N3CCOCC3)nc2n1	4.7	-2.9	.	-4.2	3.7	.	.
CC(=O)Nc1ccc(S(=O)(=O)Nc2nc3ccccc3nc2Sc2nncn2C)cc1	78.1*	-17.8	44.2	37.1*	77.8*	40.6*	47.3*
Cc1ccccc1N1CCN(C2=NC(=O)/C(=C\c3cccs3)S2)CC1	7.9	-0.7	-19.2	4.4	46.0*	10.8	21.8
O=c1oc2c3c4c(cc2c(C(F)(F)F)c1CCN1CCOCC1)CCCN4CCC3	107.3*	?	139.0*	65.3*	121.6*	107.4*	115.6*
Cc1cccc(NC(=O)CSc2nnc(-c3ccco3)c(-c3ccco3)n2)c1C	25.0	-13.7	31.7	3.3	40.8*	98.4*	140.9*
O=C(CN1CCN(S(=O)(=O)c2ccc(F)cc2)CC1)Nc1cc(C(F)(F)F)ccc1Cl	-3.6	-1.9	-17.5	1.4	-5.7	.	.
Cc1nn(C)c(C)c1CN(C)C(=O)C1(C)CC1(Br)Br (stereo unspecified)	1.4	-2.1	2.2	6.9	2.2	.	.
COC(=O)CCCC1=CC2=CC(=O)C(C)(OC(=O)c3cccs3)C(=O)C2=CO1 (stereo unspecified)	104.8*	-49.0*	.	93.3*	121.5*	52.7*	69.1*
Cc1ccc(C)c(S(=O)(=O)Nc2ccc3oc(C)c(C(=O)O)c3c2)c1	12.3	1.3	.	0.8	41.6*	21.5	59.9*
CCc1cc(=O)oc2cc(C)c(CN3CCCC3)c(O)c12	33.2*	-1.1	10.3	14.3	72.1*	52.0*	88.0*
O=C1NC(=O)[C@@H]2C3c4ccccc4C=CN3[C@H](C(=O)c3cccs3)[C@H]12 (stereo partly specified)	122.6*	-53.2*	88.4*	101.5*	124.3*	61.2*	87.3*
CC1(C)C(/C=C/C=C/C=C/C=C2\N(CCCCS(=O)(=O)O)c3ccc4ccccc4c3C2(C)C)=[N+](CCCCS(=O)(=O)[O-])c2ccc3ccccc3c21	84.6*	.	.	0.3	89.8*	67.6*	74.2*
O=C(Nc1ccc(S(=O)(=O)Nc2nccs2)cc1)c1ccc(F)cc1	-0.3	0.3	.	3.4	-4.2	.	.
COC(=O)CCC(=O)OC1(C)C(=O)C=C2C=C3CCCN3C=C2C1=O (stereo unspecified)	21.7	-5.9	11.2	11.6	47.5*	33.3*	32.1
